Screens (PubChem BioAssay)
MPTP block: inhibitors of mitochondrial permeability transition pore; 360,000 compounds, 1.4% hits; isolated mouse mitochondria, Ca2+ swelling absorbance, 30 min; inhibition, % at 10 µM;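 active means inhibition of 50% or more, scaled per plate between neutral and stimulator controls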;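 further: 0% = DMSO wells given calcium and 100% = 1 mM EGTA wells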
GRIN3A LBD mod: NR3A (human) ligand-binding domain modulation; NR3A LBD differential scanning fluorimetry, Tm shift; 0% = protein alone, 100% = glycine-bound protein; Tm shift relative to glycine control, % at 25 µM; 340,000 compounds, 2.5% hits;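 active means melting temperature shift of at least 10% of the positive control shift, at one fixed dose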
FAS TE block: blocks the thioesterase domain of human fatty acid synthase; 360,000 compounds, 0.67% hits; P49327; recombinant FAS-TE, OMFH fluorogenic substrate, fluorescence endpoint; inhibition, % at 15 µM; AID 602261;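 active means compounds whose normalised, plate-corrected inhibition of enzyme fluorescence in the single-dose primary screen is 50% or more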;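 further: 0% = DMSO with enzyme and 100% = substrate without enzyme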
MIN6 prolif-1: MIN6 beta-cell proliferation induction | MIN6 cells proliferation, ATPlite luminescence, 48 h; cells starved in 0.2% serum; 100% = growth in 10% serum | proliferation, % at 10 µM | 330,000 compounds, 0.29% hits | AID 2380;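 active means compounds whose signal lies at least 3.5 SD above the mean of all wells on their plate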;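 further: 0% = DMSO-treated cells in low-serum medium and 100% = 10% serum control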
pCIP destab: lowers stability of the mouse p/CIP coactivator protein | Q05BA5 | F442A p/CIP-EGFP cells, EGFP fluorescence, 16 h | decrease of EGFP signal, % at 10 µM | 290,000 compounds, 0.01% hits | AID 1984;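 active means EGFP signal decrease of at least 30% at 10 µM or well 3 SD below plate mean, unless failing retest; inactive means the rest, including hits failing retest or dose response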
MIN6 prolif-2: MIN6 beta-cell replication induction, confirmed | shares compounds with MIN6 prolif-1 | MIN6 beta-cell proliferation, ATPlite luminescence, 48 h; cells kept in 0.2% serum; scaled between 0.2% and 10% serum | proliferation increase, % at 50 µM | 920 tested, under 10 active;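 active means proliferation increase above 40% at any of the four tested concentrations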
Starred values were filed as active, the others as inactive; x = no result given. Sampled rows, rich in hits. Any-hit rate of the full collection: about 4.1%.

SMILES	MPTP block	GRIN3A LBD mod	FAS TE block	MIN6 prolif-1	pCIP destab	others
COc1cc(/C=C2/C(=O)NC(=O)N(c3ccccc3)C2=O)ccc1O	-0.5	-13.9	-4.0	0.0	-17.2
C[C@]12CCC3C(CC[C@H]4C[C@@H](O)CC[C@]34C)C1C[C@@H](Br)[C@@H]2O (stereo partly drawn)	x	0.9	x	0.0	x
Cc1ccc(-n2nc(C)c3c2NC(=O)CSC3c2ccc3c(c2)OCO3)cc1 (stereo not drawn)	5.3	-5.3	-104.5	-4.0	2.7
CN1CCN(c2nc3ccccc3o2)CC1	1.8	-0.5	-5.7	7.3*	-10.9	MIN6 prolif-2=-1.6
CN(C)C(=O)Oc1ccc(-c2cn3cc(Cl)ccc3n2)cc1	0.3	12.9*	-3.4	-3.1	0.7
CC1=C(C)CN2CC(C#N)=C(N)C2C1 (stereo not drawn)	0.7	x	0.9	x	x
CCOC(=O)c1ccc(N=C(C)c2c(O)[nH]c(=O)[nH]c2=O)cc1	2.1	0.5	1.1	0.6	2.1
CC(=O)c1ccc(OC(NC(=O)c2ccco2)C(Cl)(Cl)Cl)cc1 (stereo not drawn)	0.4	0.8	-3.8	7.2*	-6.6	MIN6 prolif-2=-0.7
COc1cccc(N2CCN(Cc3cccc(Cl)c3)CC2)c1	-0.2	12.7*	15.0	-0.6	6.3
CC(=O)Nc1ccc(C(=O)OCC(=O)Nc2ccc(Cl)cc2C(=O)c2ccccc2)cc1	-1.8	-1.8	23.2	0.0	0.4
CCOC(=O)[C@]12Cc3cc(OC)ccc3[C@H]1N(Cc1ccccc1)C(=O)c1ccccc12	-1.2	-3.6	27.2	x	x
COc1cccc(-n2c(/C=C/c3ccccn3)nc3ccccc3c2=O)c1	-0.5	1.6	-0.1	8.5*	4.7	MIN6 prolif-2=-6.2
O=C(Cc1cc(=O)oc2cc(O)ccc12)NN=Cc1ccc(N(CCCl)CCCl)cc1	0.9	18.3*	-7.9	x	x
Cc1cccc(-n2c(/C=C/c3ccccn3)nc3ccccc3c2=O)c1	2.9	-1.4	-0.5	1.4	6.2
NS(=O)(=O)c1ccc(N=Cc2c(O)n(-c3ccccc3)c(=O)[nH]c2=O)cc1	-0.9	-2.2	-2.9	8.2*	-33.4	MIN6 prolif-2=2.8
O=[N+]([O-])c1c2ccccc2cc2ccccc12	2.3	3.0	-9.6	-2.8	x
CCOC(=O)C(C)Oc1cc(C)cc2oc(=O)c3c(c12)CCCC3 (stereo not drawn)	0.6	15.3*	23.2	-2.1	-21.3
C=CCn1c(O)c(C(CC)=NCc2ccco2)c(=O)[nH]c1=O	1.5	5.0	-7.9	6.2*	-8.4	MIN6 prolif-2=0.5
CCCCOCCCn1c(N)c(C(=O)OCCOC)c2nc3ccccc3nc21	1.2	-0.9	1.2	-3.7	-3.6
S=C1NC2(CCCCC2)NC12CCCCC2	-1.0	16.4*	-3.1	-0.2	-2.9
Nc1nc(N)c2cnnn2n1	-0.7	-0.5	-5.8	x	x
Cc1ccc(-n2c(C)nc3ccccc3c2=O)cc1C	1.0	-0.3	-5.8	-1.8	-1.9
O=C1NC(=S)NC(=O)C1Cc1ccccc1	0.2	12.6*	-2.2	x	x
CN(C)C(=O)Oc1cccc(-c2cn3cc(Cl)ccc3n2)c1	-1.4	-10.6	-5.4	-2.4	2.9
C=C(COC(C)=O)CC1CC(O)[C@]2(C)OC3CC4OC5C[C@]6(C)O[C@]7(C)CCC8OC9C[C@]%10(C)OC%11C(C)=CC(=O)OC%11CC%10OC9C[C@@H](C)C8OC7CC6O[C@]5(C)C/C=C\C4OC3CC2O1 (stereo partly drawn)	-2.1	4.9	87.1*	-1.2	-5.6
SMILES	MPTP block	GRIN3A LBD mod	FAS TE block	MIN6 prolif-1	pCIP destab	others
COc1ccc(-c2cc(=O)c3c(OC)c(OC)c(OC)cc3o2)cc1	-0.8	-0.5	0.9	9.3*	13.8	MIN6 prolif-2=-2.0
COC(=O)c1c(C)n(Cc2ccccc2)c2ccc(O)cc12	0.7	14.3*	-1.3	-3.4	-8.2
c1ccc2c(c1)[IH]c1ccccc1-2	-2.4	-0.8	-2.1	x	x
CCCCCn1c(N)c(C(=O)NCc2cccs2)c2nc3ccccc3nc21	x	9.5	x	-6.0	-7.9
COc1ccc2c(c1O)[C@]13CCN(C)[C@H](C2)[C@@H]1CCC(=O)C3	1.1	-1.2	-4.4	5.2	-7.5
CCOC(=O)c1c(NC(=O)c2c(N)n(CCCOC)c3nc4ccccc4nc23)sc2c1CCCC2	1.6	23.9*	5.2	-4.3	-41.1
